# Measurements: PubChem BioAssay (NCATS)
# The other results are listed elsewhere or left out. Results filed as inconclusive are left out. A number with no mark means an inactive call. Active and inactive are the calls of the source. Calls follow the shape of the dose curve; as a rule, active = well fitted curve in the direction sought with a large enough effect; inconclusive = small, poorly fitted or top-dose-only effect, or another doubt; inactive = no such curve, though single readings can be large; an effect the other way counts as inactive or inconclusive.
# Target: DNA repair nuclease/redox regulator APEX1 (Homo sapiens) (UniProt P27695)
# Sequence (P27695 whole entry, looked up): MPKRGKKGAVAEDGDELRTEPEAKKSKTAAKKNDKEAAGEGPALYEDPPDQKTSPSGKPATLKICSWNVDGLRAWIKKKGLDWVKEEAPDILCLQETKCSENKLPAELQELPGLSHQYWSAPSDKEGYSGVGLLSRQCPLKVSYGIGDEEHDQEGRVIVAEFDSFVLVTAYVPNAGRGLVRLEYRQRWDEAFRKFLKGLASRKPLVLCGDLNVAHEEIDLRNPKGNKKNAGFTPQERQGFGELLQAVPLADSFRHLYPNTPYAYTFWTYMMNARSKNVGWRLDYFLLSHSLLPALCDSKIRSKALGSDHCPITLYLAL
# Experiment: Confirmation qHTS Assay for Inhibitors of the Human Apurinic/apyrimidinic Endonuclease 1 (APE1) (AID 2572); also: nearly all actives have a fitted effect of over 30% in size; also: potency is read from the fitted curve at half-maximal effect;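 as to activity change, negative = inhibition: fluorescence gain from purified APE1 cutting a TAMRA/BHQ-2 THF abasic duplex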
# Settings: purified APE1, fluorogenic abasic-site DNA cleavage; series mostly up to 57.1 µM; activity change, negative = inhibition: at the top concentration
# Summary of the method: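 Enzyme preincubated 15 min at room temperature with compound; reaction started with 50 nM final double-stranded THF abasic-site substrate (5'-TAMRA, 3'-BHQ-2). Fluorescence read kinetically (525/598 nm); third-minus-first read difference gives reaction progress.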
# % is scaled to controls: 0 for no effect and ±100 for the full control effect.
Compound,Potency,"activity change, negative = inhibition"
N#Cc1ccccc1CN1C(=O)S/C(=C/c2cccn2-c2cccc(C(=O)O)c2)C1=O,14.1 µM (active),–
CC(=O)NS(=O)(=O)c1ccc(NC(=O)C2C3C=CC(C3)C2C(=O)O)cc1 (configuration not stated),–,-15.6%
O=C(NCc1ccccn1)c1ccc2nc(-c3ccco3)c(-c3ccco3)nc2c1,8.91 µM (active),–
CC(C)(C)C(=O)OCc1nc(-c2ccc(O)c(O)c2)cs1,11.2 µM (active),–

# Test system: not listed separately
# Experiment: qHTS Assay for Inhibitors of Fructose-1,6-bisphosphate Aldolase from Giardia Lamblia: Giardia lamblia growth inhibition (AID 2785); also: nearly all actives have a fitted effect of over 70% in size
# Settings: Giardia lamblia trophozoite growth inhibition; series mostly up to 57.5 µM; activity change, negative = inhibition: at the top concentration
# Summary of the method: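 G. lamblia WB trophozoites (100 cells/well) were grown with compound at 37C for 48 h in modified TYI-S-33 medium, pH 7.0. Growth was measured by ATPlite luminescence after 20 min at room temperature.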
row,Compound,"activity change, negative = inhibition"
1,O=C(CSc1cccc[n+]1[O-])c1ccc(-c2ccccc2)cc1,-21.3%
2,CN(C)CCOc1ccc(Cl)cc1C(C)(C)C,-6.56% [at 10.4 µM]
3,CN1CCN(CCCCOc2ccccc2-c2ccccc2)CC1,45.3%
4,Cc1csc(NC(=O)CN2CCCCCC2)n1,1.38% [at 10.4 µM]
5,CCN(CC(=O)NC(=O)NCc1ccccc1)Cc1nc2ccccc2c(=O)[nH]1,-29.8%

# Test system: not listed separately
# Experiment: qHTS Assay for Inhibitors of Fructose-1,6-bisphosphate Aldolase from Giardia Lamblia: Mammalian cellular toxicity (AID 2786);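 also: compound exposure lasted 48 h before reading; nearly all actives have a fitted effect of over 60% in size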; also: potency is read from the fitted curve at half-maximal effect
# Settings: mammalian cell viability counter-screen; series mostly up to 57.5 µM; viability change, negative = toxicity: at the top concentration
# Summary of the method: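 CHO cells seeded at 250 cells/well with pin-tool-added compound, incubated 48 h at 37 °C, 5% CO2. Viability read as ATP content by ATPlite luminescence after 20 min.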
Compound,"viability change, negative = toxicity",Potency
O=C(O)Cn1c(Cc2ccccc2)nc2ccccc21,-4.21%,–
O=C1CCCN1CCCNC(=S)Nc1ccc(F)c(Cl)c1,-9.81%,–
Cc1cccc(C)c1OCCN1CCOCC1,9.69%,–
COc1ccc(Cl)cc1C(=O)NNC(=O)c1nc2nc(C)cc(C)n2n1,12.3%,–
CC(C)(c1ccccc1)c1ccc(OCCN2CCCC2)cc1,7.3%,–
CN1CCN(CCCCOc2ccccc2-c2ccccc2)CC1,-3.92%,–
O=C(Nc1nnc(-c2ccco2)o1)c1ccc(S(=O)(=O)N2CCOCC2)cc1,8.14%,–
O=C(CN1CCN(Cc2ccccc2)CC1)Nc1ccc(F)c(F)c1,15.6%,–
Cc1cc(C)n(-c2ccc(Cl)c(C(=O)O)n2)n1,7.82%,–
Cc1ccc(S(=O)(=O)NNC(=S)NC(C)(C)C)cc1,-3.18%,–
CSc1n[nH]c(=S)n1N,2.66%,–
CCN1CCc2c(C#N)c(NCc3ccccc3)nc(NCCO)c2C1,16.3%,–
Cc1ccc(OCCCCc2c(C)n[nH]c2C)cc1,29.7%,–
C=CCc1cc(C)ccc1OCCCn1ccnc1,19.1%,–
O=[N+]([O-])c1cc([N+](=O)[O-])c2cccnc2c1O,21.6%,–
Cc1ccc(C(=O)Nc2nnc(C3=COCCO3)o2)cc1C,0.426%,–
Oc1ccc2ccccc2c1N=Nc1nccs1,–,10 µM (active)
CCS(=O)(=O)c1cc([N+](=O)[O-])c(Sc2ccccc2N)s1,6.63%,–
Clc1cccc(CN2COc3c(cc(Cl)c4cccnc34)C2)c1,–,20 µM (active)

# Target: Fructose-bisphosphate aldolase (Giardia intestinalis (strain ATCC 50803 / WB clone C6)) (UniProt A8B2U2)
# Sequence (A8B2U2 whole entry, looked up): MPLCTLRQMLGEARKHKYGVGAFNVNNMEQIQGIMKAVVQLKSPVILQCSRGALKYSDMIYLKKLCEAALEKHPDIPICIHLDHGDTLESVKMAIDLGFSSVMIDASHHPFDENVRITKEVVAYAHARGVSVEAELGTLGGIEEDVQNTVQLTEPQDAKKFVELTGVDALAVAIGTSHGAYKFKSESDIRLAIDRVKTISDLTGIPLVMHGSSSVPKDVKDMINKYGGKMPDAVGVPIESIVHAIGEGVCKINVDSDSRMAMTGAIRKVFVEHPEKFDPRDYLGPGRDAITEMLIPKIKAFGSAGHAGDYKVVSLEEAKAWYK
# Experiment: qHTS Assay for Inhibitors of Fructose-1,6-bisphosphate Aldolase from Giardia Lamblia: Primary screen confirmation (AID 2787);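 also: aldolase product measured through coupled diaphorase step turning resazurin into fluorescent resorufin; nearly all actives have a fitted effect of over 45% in size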
# Settings: purified Giardia aldolase enzyme activity; series mostly up to 57.5 µM; activity change, negative = inhibition: at the top concentration
# Summary of the method: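 Confirmation of primary hits by qHTS up to 57.5 uM final compound. Enzyme at 40 nM with 30 uM ZnCl2, 10 min RT pre-incubation, then substrate/coupling/resorufin-forming detection mix for 20 min before fluorescence read at 525/598 nm.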
row,Compound,"activity change, negative = inhibition"
1,O=[N+]([O-])c1ccc2nc(-c3ccccn3)[nH]c2c1,-17.5%
2,Cn1nnc(NC(=S)NC(=O)c2ccccc2)n1,1.95%
3,CC1CCCN(S(=O)(=O)c2ccc(C(=O)Nc3nnc(-c4ccncc4)o3)cc2)C1 (configuration not stated),-0.279%
4,Cc1nnc(N/N=C/c2ccccn2)[nH]c1=O,-13.9%
5,Cc1cc(C)nc(N/N=C/c2ccc([N+](=O)[O-])o2)n1,-14.8%
6,COc1ccc(N=Nc2c(-c3ccc(OC)cc3)[nH]oc2=O)cc1,-5%
7,CNC(=S)N/N=C/c1ccc(N2CCOCC2)s1,-10.7%
8,COc1cc(CN2CCN(Cc3ccc(C)cc3)CC2)c([N+](=O)[O-])cc1OC,-8.67%
9,Cc1ccc(OCCCCc2c(C)n[nH]c2C)cc1,-7.21%
10,C=CCc1cc(C)ccc1OCCCn1ccnc1,-4.57%
11,Cc1nnc(SCC2=C(C(=O)O)N3C(=O)C(NC(=O)Cn4nc(C)c(Cl)c4C)C3SC2)s1 (configuration not stated),-5%
12,Cc1csc(NC(=O)CN2CCCCCC2)n1,2.62%
13,CN1CCCc2cc(C#N)c(=O)[nH]c21,-24%
14,CCS(=O)(=O)c1cc([N+](=O)[O-])c(Sc2ccccc2N)s1,11.1%
15,O=C(Nc1ccccc1Cl)O/N=C(/c1ccccc1)c1ccccn1,-7.81%
16,COc1ccc(CN2CCN(Cc3ccc(OC)c(OC)c3OC)CC2)cc1,-11.3%

# Target: Fructose-bisphosphate aldolase A (Oryctolagus cuniculus) (UniProt P00883)
# Sequence (P00883 whole entry, looked up): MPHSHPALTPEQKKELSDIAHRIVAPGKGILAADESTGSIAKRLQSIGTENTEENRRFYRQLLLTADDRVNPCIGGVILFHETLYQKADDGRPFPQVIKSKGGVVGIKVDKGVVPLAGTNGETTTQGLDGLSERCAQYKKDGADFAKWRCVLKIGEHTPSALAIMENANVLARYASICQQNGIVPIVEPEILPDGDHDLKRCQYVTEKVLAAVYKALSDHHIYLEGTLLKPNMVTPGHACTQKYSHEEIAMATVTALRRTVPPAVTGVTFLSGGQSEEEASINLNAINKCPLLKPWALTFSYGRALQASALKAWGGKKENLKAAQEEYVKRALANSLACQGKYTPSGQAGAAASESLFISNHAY
# Experiment: qHTS Assay for Inhibitors of Fructose-1,6-bisphosphate Aldolase from Giardia Lamblia: Rabbit FBPA Selectivity (AID 2794); also: nearly all actives have a fitted effect of over 60% in size
# Settings: Rabbit muscle FBPA enzyme inhibition, selectivity counter-screen; series mostly up to 57.5 µM; activity, negative = inhibition: at the top concentration
# Summary of the method: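 To triage Class I aldolase inhibitors, rabbit FBPA activity is followed through a glyceraldehyde-3-phosphate-linked enzyme cascade feeding AmpLite Red. Compounds (up to 57.5 uM final) sit 10 min with coupling enzymes before substrate; fluorescence is read 20 min later.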
row,Compound,"activity, negative = inhibition"
1,O=C(O)Cn1c(Cc2ccccc2)nc2ccccc21,3.92%
2,CN(C)CCOc1ccc(Cl)cc1C(C)(C)C,-10.1%
3,Cc1cc(C)nc(N/N=C/c2ccc([N+](=O)[O-])o2)n1,-8.84%
4,COc1ccc(N=Nc2c(-c3ccc(OC)cc3)[nH]oc2=O)cc1,3.66%
5,Cc1cc(C)n(-c2ccc(Cl)c(C(=O)O)n2)n1,-10%
6,CSc1n[nH]c(=S)n1N,-2.76%
7,Cc1ccc(C(=O)Nc2nnc(C3=COCCO3)o2)cc1C,-6.22%
8,Oc1ccc2ccccc2c1N=Nc1nccs1,-13.3%
9,Clc1cccc(CN2COc3c(cc(Cl)c4cccnc34)C2)c1,-19.4%
10,COc1ccc(CN2CCN(Cc3ccc(OC)c(OC)c3OC)CC2)cc1,-2.94%

# Test system: not listed separately
# Experiment: qHTS Assay for Inhibitors of Fructose-1,6-bisphosphate Aldolase from Giardia Lamblia: Coupling assay counterscreen confirmation (AID 2795); also: nearly all actives have a fitted effect of over 55% in size
# Settings: GAPDH coupling enzyme counterscreen, biochemical; series mostly up to 57.5 µM; activity change, negative = inhibition: at the top concentration
# Summary of the method: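 Fluorescence (excitation 525 nm, emission 598 nm) reports signal from the coupled glyceraldehyde-3-phosphate dehydrogenase system with an AmpLite Red detection kit. Compounds up to 57.5 uM final were incubated 10 min, then 20 min after substrate addition, both at room temperature.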
row,Compound,"activity change, negative = inhibition"
1,O=C1CCCN1CCCNC(=S)Nc1ccc(F)c(Cl)c1,4.58%
2,COc1ccc(Cl)cc1C(=O)NNC(=O)c1nc2nc(C)cc(C)n2n1,14.1%
3,O=C(Nc1nnc(-c2ccco2)o1)c1ccc(S(=O)(=O)N2CCOCC2)cc1,4.14%
4,CNC(=S)N/N=C/c1ccc(N2CCOCC2)s1,-21.6%
5,CCN1CCc2c(C#N)c(NCc3ccccc3)nc(NCCO)c2C1,-5.96%
6,C=CCc1cc(C)ccc1OCCCn1ccnc1,-10.1%
7,O=[N+]([O-])c1cc([N+](=O)[O-])c2cccnc2c1O,-20.4%
8,CN1CCCc2cc(C#N)c(=O)[nH]c21,-17%
